Shown are actives, neighbours in structure and some others; about 18% of the full set was active somewhere.
TGFb inhibitor: TGF-b pathway inhibition | HepG2 CAGA-GFP TGF-b/SMAD3 reporter, GFP fluorescence, 18 h; TGF-beta stimulated, 500 pg/mL final | Potency, µM (highest dose often 46.1 µM), for the others: at the highest dose activity, negative = inhibition, actives largely listed as inhibitors | 410,000 compounds, 1.2% hits | AID 588855; also: potency is read from the fitted curve at half-maximal effect; % is scaled to controls: 0 for no effect and ±100 for the full control effect; nearly all actives have a fitted effect of over 65% in size
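Smad-responsive CAGA-GFP expression was quantified in HEPG2 cells exposed to compounds and 500 pg/mL final TGF-beta for 18 h at 37 degrees C; unstimulated wells defined full inhibition.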
TDP1 cell noCPT: qHTS for Inhibitors of human tyrosyl-DNA phosphodiesterase 1 (TDP1): qHTS in cells in absence of CPT. 420,000 compounds, 15% hits. AID 686978, 2013. DT40 Tdp1-/- hTDP1 cells, no CPT, ATP luminescence, 48 h. Potency, µM (top dose mostly 46.2 µM), inactives show at the highest dose activity change, negative = growth inhibition, actives largely listed as inhibitors; also: potency is read from the fitted curve at half-maximal effect; % is scaled to controls: 0 for no effect and ±100 for the full control effect; nearly all actives have a fitted effect of over 55% in size
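Luminescent ATP content (CellTiter-Glo) served as the growth readout. Knockout chicken DT40 cells expressing human TDP1 were exposed to compounds without camptothecin for a minimum 48 hr at 37 °C.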
HepG2 tox: HepG2 cytotoxicity, counter-screen for TGF-b inhibitors. Potency, µM (highest dose often 46.1 µM), for the others: top-dose activity change, negative = cytotoxicity, actives largely listed as cytotoxic. 410,000 compounds, 0.76% hits. HepG2 CAGA-GFP viability, ATP luminescence, 18 h; also: potency is read from the fitted curve at half-maximal effect
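CellTiter-Glo luminescence gave cytotoxicity after 18 hours at 37 degrees C. The cells were HepG2 CAGA-GFP in 1% FBS DMEM, stimulated with 500 pg/mL TGF-beta after compound addition. %Activity was normalised to no-cell wells (complete cell-killing) and DMSO (no toxicity), and curves were fitted and classified.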
TDP1 inh: inhibitors of human tyrosyl-DNA phosphodiesterase TDP1; 350,000 compounds, 0.28% hits; AID 485290; Q9NUW8; recombinant TDP1, AlphaScreen DNA substrate cleavage; Potency, µM (series often up to 130 µM), without a hit: at the top dose activity change, negative = inhibition, actives largely listed as inhibitors; also: potency is read from the fitted curve at half-maximal effect; % is scaled to controls: 0 for no effect and ±100 for the full control effect; nearly all actives have a fitted effect of over 40% in size
Target sequence (Q9NUW8 whole entry, looked up): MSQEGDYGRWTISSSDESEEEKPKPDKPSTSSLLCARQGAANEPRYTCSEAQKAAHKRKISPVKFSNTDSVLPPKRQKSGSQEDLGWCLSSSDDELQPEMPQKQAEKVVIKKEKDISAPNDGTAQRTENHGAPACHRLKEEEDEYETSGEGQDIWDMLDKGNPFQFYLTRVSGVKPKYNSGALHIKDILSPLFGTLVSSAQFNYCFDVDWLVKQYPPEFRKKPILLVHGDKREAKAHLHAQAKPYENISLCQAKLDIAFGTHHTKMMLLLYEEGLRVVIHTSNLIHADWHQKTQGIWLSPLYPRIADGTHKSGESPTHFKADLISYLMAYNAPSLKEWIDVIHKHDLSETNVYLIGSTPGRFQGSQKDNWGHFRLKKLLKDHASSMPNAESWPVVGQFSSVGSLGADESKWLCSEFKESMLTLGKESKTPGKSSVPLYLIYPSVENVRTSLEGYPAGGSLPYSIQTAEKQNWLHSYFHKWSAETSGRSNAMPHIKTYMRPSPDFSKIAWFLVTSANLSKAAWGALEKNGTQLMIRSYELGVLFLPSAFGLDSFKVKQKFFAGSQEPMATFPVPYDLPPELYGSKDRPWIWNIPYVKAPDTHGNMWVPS
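Steps: enzyme plus compound, 15 min RT; add biotin/phosphotyrosine-FITC oligonucleotide (15 nM final), react 5 min; add donor/acceptor beads (10 ug/ml final), 10 min; read AlphaScreen. Tdp1 at 1 nM final.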
IL1B secr inh: blocks inflammasome-driven IL-1 beta release; 360,000 compounds, 4.7% hits; activity change, % at 57.5 µM; AID 743279; THP-1 LPS/ATP IL-1B secretion, AlphaLISA, 16 h; active compounds read low; in the data active = activity change below about -50%; inconclusive = mostly about -30% to -49%; also: % is scaled to controls: 0 for no effect and ±100 for the full control effect
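Secreted IL-1B measured by AlphaLISA bead assay after 16 h compound exposure of THP-1 cells; compounds (final up to 57.5 uM) added 1 h before LPS (250 ng/mL) and ATP (1.25 mM) stimulation; lower signal means less secretion.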
TDP1 cell CPT: growth inhibition of DT40 Tdp1-/-;hTDP1 cells with camptothecin (screen for TDP1 inhibitors). 420,000 compounds, 12% hits. chicken DT40 Tdp1-/-;hTDP1 cells + 20 nM CPT, ATP luminescence, 48 h. Potency, µM (highest dose often 46.2 µM), without a hit: at the highest dose activity change, negative = growth inhibition, hits mostly inhibitors; also: potency is read from the fitted curve at half-maximal effect; % is scaled to controls: 0 for no effect and ±100 for the full control effect; nearly all actives have a fitted effect of over 55% in size
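Chicken DT40 Tdp1-/- cells stably complemented with human TDP1 were seeded at 400 cells/well in medium containing 20 nM camptothecin, exposed to pin-transferred compounds, and grown at 37 °C for at least 48 hr. Viability was read as ATP luminescence.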
The depositor's hits bear a star; ? = inconclusive; . = no result shown; [ ] = remark or other dose. Unless noted, calls follow the shape of the dose curve; as a rule, active = well fitted curve in the direction sought with a large enough effect; inconclusive = small, poorly fitted or top-dose-only effect, or another doubt; inactive = no such curve, though single readings can be large; an effect the other way counts as inactive or inconclusive.

SMILES | TGFb inhibitor | TDP1 cell noCPT | HepG2 tox | TDP1 inh | IL1B secr inh | TDP1 cell CPT
COc1ccccc1C(C)NCC(=O)c1c(C)[nH]c2ccccc12 (stereo not given) | -9% | 18µM* | -25% | . | . | 11µM*
CC(=O)Nc1nonc1-c1nnc(SCC(=O)Nc2cccc(C)c2C)n1-c1ccccc1 | 3% | 26µM* | -14% | 6% | . | 23µM*
CCOc1cc(CNC(=O)c2ccc3c(c2)nc2n3CCCCC2)ccc1OC | -1% | -11% | -14% | 8% | . | -13%
COc1ccc(NC(=O)CN(C)C(=O)Cc2n[nH]c(=O)c3ccccc23)cc1 | 9% | -10% | -4% | . | 31 | 9.2µM*
COc1ccc(C(=O)Nc2ccc3c(c2)n(C)c(=O)n3C)cc1OC | 21% | 1% | 11% | 2% | -16 | -25%
Cc1cc(Cl)ccc1NC(=O)CN1CCCC1 | 3% | -1% | -14% | . | -4 | 13%
CCCN1CCCC(c2cccc(S(C)(=O)=O)c2)C1 (stereo not given) | . | . | . | 4% | . | .
CCN1C(=O)c2ccccc2S(=O)c2ccc(C(=O)N3CCN(c4cc(Cl)ccc4C)CC3)cc21 (stereo not given) | ? | 23µM* | -33% | 7% | . | ?
COC(=O)c1ccc2nc(-c3ccc(C)cc3)c(Cc3ccccc3OC)n2c1 | -20% | ? | -1% | . | 48 | ?
Cc1ccc2nsnc2c1NC(=O)c1cncc(Br)c1 | -3% | -16% | -13% | 3% | -5 | -22%
COc1ccc(-c2cc(C3CCN(C(=O)OC(C)(C)C)CC3)[nH]n2)cc1 | -18% | ? | -6% | 0% | -84* | ?
CCCCCC(C)n1[nH]c(=O)cc1N (stereo not given) | ? | -2% | -48% | 2% | 0 | -1%
COc1cccc(OCc2cc(/C=N/Nc3ccc(C(=O)O)cc3)ccc2OC)c1 | 9% | 21µM* | 5% | 3% | 19 | 21µM*
C[C@H](NC(=O)c1ncn2c1C(=O)NC[C@H]2C)C(=O)OC(C)(C)C | -17% | -8% | -18% | . | -2 | 3%
CCC1(c2ccccc2)SCC(c2ccccc2)=NC1=O (stereo not given) | -8% | ? | -3% | . | -16 | -19%
COc1ccc(OC)c(S(=O)(=O)Nc2ccc3c(c2)OCCO3)c1 | 8% | ? | 5% | . | -20 | ?
CCOC(=O)c1cccc(NC(=O)c2ccc3c(c2)OCO3)c1 | 9% | 12µM* | -26% | . | -85* | 15µM*
CCN1CCN(C(=O)Cn2ncc3c4ccccc4n(Cc4ccccc4)c3c2=O)CC1 | -27% | 15µM* | -14% | 5% | . | 16µM*
COc1cccc(OCc2nc3ncc(Br)cc3[nH]2)c1 | 7% | 2.9µM* | -10% | 5% | 60 | 4.1µM*
Cc1ccc(S(=O)(=O)NCCC(=O)N2CCN(Cc3ccccc3)CC2)cc1 | -5% | -25% | -37% | 6% | -4 | -5%
O=C(Cc1csc(Nc2nc(=S)[nH]c3ccccc23)n1)NCc1ccccc1Cl | 10% | 4.6µM* | -24% | 10% | 18 | 21µM*
N=c1c2ccccc2nnn1-c1ccc(C(F)(F)F)cc1 | 4% | 6.5µM* | 2% | 1% | -16 | ?
O=C(C=Cc1ccc2c(c1)OCO2)C=Cc1ccc2c(c1)OCO2 | 17% | 23µM* | 1% | . | -18 | ?
CCCCCC(=O)Nc1cccc(C2=NOC3(C2)C[C@H](C(N)=O)N(C(=O)c2ccccc2)C3)c1 (stereo not given in full) | 10% | ? | -2% | 1% | 19 | ?
COc1ccccc1/C=N/NC(=O)CC(=O)NC1CCCCC1 | 6% | 17% | 3% | 5% | 10 | 2%
SMILES | TGFb inhibitor | TDP1 cell noCPT | HepG2 tox | TDP1 inh | IL1B secr inh | TDP1 cell CPT
CCN1CCN(Cc2c(O)ccc3oc(C)c(C(=O)Nc4cccc(C(F)(F)F)c4)c23)CC1 | ? | ? | 13µM* | 1% | . | 15µM*
COc1ccc(NC(=O)c2cc(Br)c(Br)s2)cn1 | ? | ? | -41% | -3% | -53* | 0%
Cc1nc2ccccc2c2oc(C(=O)N3CC(C)CC(C)C3)cc12 (stereo not given) | 5% | ? | 0% | 4% | 9 | ?
O=C(O)c1ccc(N=NNc2cccc([N+](=O)[O-])c2)cc1 | 1% | ? | -7% | 8% | -2 | 1%
CC(C)N1C(=O)NC2NC(=O)N(C(C)C)C21 (stereo not given) | 11% | -1% | 3% | . | 55 | 1%
COc1ccc(OCC(=O)Nc2cc(-c3cccc(Cl)c3)nn2-c2ccccc2)cc1 | -9% | ? | -7% | 3% | . | ?
CCOC(=O)CSC1=NC(=O)CS1 | 9% | ? | -13% | -5% | -14 | 10µM*
COC(=O)c1c(NC(=O)CSc2nc3nc(C)cc(C)n3n2)sc(C)c1C | 1% | ? | -9% | 0% | 30 | -25%
COC(=O)c1ccc(OC)c(CN2C(=O)N(c3ccc(C(C)=O)cc3)S(=O)(=O)c3ccccc32)c1 | -28% | 16µM* | 4% | 1% | . | 15µM*
COc1ccc(C2CC(c3ccccc3)=NN2S(=O)(=O)c2ccccc2)c(OC)c1 (stereo not given) | 3% | 21µM* | 8% | 5% | 3 | ?
Cc1oc(-c2ccccc2Cl)nc1CS(=O)CC(=O)N1CCN(c2cccc(C(F)(F)F)c2)CC1 (stereo not given) | 11µM* | 13µM* | -105% | 9% | . | 9.2µM*
Cc1ccc(Sc2ncnc3onc(C)c23)cc1 | -7% | 21µM* | -9% | -6% | -16 | ?
CCOC(=O)c1cccc(NC(=O)c2cc(C)nc3c2c(C)nn3-c2ccc(C)cc2)c1 | -22% | 21µM* | 4% | 0% | . | ?
CCCCCCN(CCCCCC)c1ccc(/C=C/c2ccnc3ccccc23)cc1 | 16% | ? | -28% | . | . | ?
O=C(Nc1ccccc1C(F)(F)F)c1ncn[nH]1 | -8% | 2% | -36% | -8% | 56 | -7%
O=C(CS(=O)(=O)c1nc(-c2ccc(Cl)cc2)cn1-c1ccccc1)Nc1cccc(Cl)c1 | 10µM* | ? | -33% | 12% | . | 23µM*
Cc1ccc(S(=O)(=O)NN=C2C(=O)C3CCC2C3Cl)cc1 (stereo not given) | 12% | -2% | 1% | . | 16 | 6%

Bioassay records (PubChem)
